# Rows were chosen to be rich in hits. Some 1.5% of all compounds tested hit in one or more screens of this group.
# USP1-UAF1 inh – Inhibitors of USP1/UAF1: Primary Screen. 390,000 compounds, 0.23% hits. recombinant USP1/UAF1, Ub-Rhodamine cleavage fluorescence. Potency, µM (doses to about 57.1 µM), hits mostly inhibitors. Ubiquitin carboxyl-terminal hydrolase 1 (Homo sapiens), O94782. AID 743255, 2014; further: nearly all actives have a fitted effect of over 60% in size
#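 Step one: compound is pinned into 1nM USP1/UAF1 in HEPES pH 7.8 buffer with TCEP. Step two: 15 min room-temperature incubation. Step three: Ub-Rho (150nM final) starts cleavage, tracked by fluorescence over six one-minute reads.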
# GALK inhibitor – qHTS Assay for Inhibitors of Human Galactokinase (GALK). Purified GALK, Kinase-Glo residual ATP luminescence. 270,000 compounds, 0.007% hits. Potency, µM (highest dose often 57.5 µM), most hits filed as inhibitors. P51570
#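 The enzyme phosphorylates galactose (100 uM) using ATP (35 uM); inhibition is detected as higher residual ATP, quantified by bioluminescence after 1 h reaction at room temperature, pH 8.0.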
# Coupling enz – qHTS Assay for Inhibitors of Fructose-1,6-bisphosphate Aldolase from Giardia Lamblia: Coupling assay counterscreen; coupling enzyme system counterscreen, AmpLite Red fluorescence; activity change, negative = inhibition, % at 58.2 µM, hits read low; 290,000 compounds, 0.67% hits; AID 2472, 2010; in the data active means activity change below about -30%
#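 First, compound is pin-transferred into glyceraldehyde-3-phosphate coupling-enzyme reagent at 57.5 uM final and held 10 min at RT. Next, substrate, coupling system and AmpLite Red are added. After 20 min RT, fluorescence (525/598 nm) is read.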
# rTrxR1 inhibitor – qHTS Assay for Inhibitors of Mammalian Selenoprotein Thioredoxin Reductase 1 (TrxR1): qHTS. Thioredoxin reductase 1, cytoplasmic (Rattus norvegicus), O89049. recombinant rTrxR1, NADPH fluorescence consumption, selenite substrate. Potency, µM (top dose mostly 114 µM), usual class: inhibitors. 390,000 compounds, 1% hits. AID 588453, 2011; further: nearly all actives have a fitted effect of over 65% in size
# Target sequence (O89049 whole entry, looked up): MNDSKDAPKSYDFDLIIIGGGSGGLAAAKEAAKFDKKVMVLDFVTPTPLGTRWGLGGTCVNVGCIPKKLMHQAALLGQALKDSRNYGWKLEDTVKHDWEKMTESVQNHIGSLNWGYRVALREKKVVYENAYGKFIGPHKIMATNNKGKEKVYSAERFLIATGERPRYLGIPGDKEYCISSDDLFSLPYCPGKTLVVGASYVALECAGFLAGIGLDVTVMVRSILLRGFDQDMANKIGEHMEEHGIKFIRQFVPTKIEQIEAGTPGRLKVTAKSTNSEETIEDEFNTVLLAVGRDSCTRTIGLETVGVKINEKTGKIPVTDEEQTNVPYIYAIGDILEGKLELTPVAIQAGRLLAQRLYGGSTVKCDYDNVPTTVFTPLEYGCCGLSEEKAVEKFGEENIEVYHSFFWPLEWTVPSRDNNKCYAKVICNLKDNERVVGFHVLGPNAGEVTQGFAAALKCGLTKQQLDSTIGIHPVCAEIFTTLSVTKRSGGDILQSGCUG
#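 Rat TrxR1 (90 nM in the dispensed reagent) was pre-reduced with 400 uM NADPH for 5 min at room temperature, then incubated with compound for 15 min. After 400 uM selenite was added, NADPH fluorescence (Ex 340/Em 450 nm) was followed for 8 min.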
# TrxR1 substrate – qHTS Assay for Substrates of Mammalian Selenoprotein Thioredoxin Reductase 1 (TrxR1): qHTS | 390,000 compounds, 0.01% hits | purified TrxR1 substrate turnover, NADPH consumption readout | Thioredoxin reductase 1, cytoplasmic (Rattus norvegicus), O89049 | AID 588456, 2011 | Potency, µM (highest dose often 114 µM); further: nearly all actives have a fitted effect of over 50% in size
#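 Rat TrxR1, dispensed at 90 nM, was prereduced with 400 uM NADPH (final) for 5 min at ~22 deg C, then incubated with compound 15 min before 400 uM selenite. A first-read NADPH fluorescence drop versus no-compound background flagged substrates.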
# Numbers stand for hits; . = inactive; ? = inconclusive; / = no result shown; ! = not active in a repeat; [ ] = another dose, or the depositor's remark. Unless noted, the call rests on the fitted dose curve; in most records, active means well fitted curve in the direction sought with a large enough effect; inconclusive means small, poorly fitted or top-dose-only effect, or another doubt; inactive means no such curve, though single readings can be large; an effect the other way counts as inactive or inconclusive.
SMILES,USP1-UAF1 inh,GALK inhibitor,Coupling enz,rTrxR1 inhibitor,TrxR1 substrate
COc1ccc(C#Cc2cnc(Cl)c3cncnc23)cc1OC,/,/,/,.,.
CCCCCCCCN(CCCCCCCC)c1ccc(/C=C/c2ccnc3ccccc23)cc1,/,/,/,.,.
CCCN(C(=O)c1cc(-c2ccco2)nc2ccccc12)c1c(N)n(Cc2ccccc2)c(=O)[nH]c1=O,.,/,/,28µM,.
O=c1c(O)c(-c2cccs2)oc2ccc(Cl)cc12,25µM,.,.,.,.
Cc1nc2ccc(NC(=S)NC3CC3)cc2nc1C,.,.,.,.,.
Nc1ccccc1/C=C/c1ccnc2ccccc12,/,/,/,.,.
Cc1ccc(NC(=O)C2=C(c3ccccc3)S(=O)(=O)CCS2(=O)=O)cc1,.,.,.,0.32µM,.
COCc1cc(Sc2ccc(Cl)cc2)nc(C)n1,.,.,.,.,.
CC(=O)Nc1ccc(S(=O)(=O)N/N=C/c2ccc(C)o2)cc1,.,.,.,.,.
Cc1ccc(N2C(=O)CC(N(O)C3CC(=O)N(c4ccc(C)cc4)C3=O)C2=O)cc1 (stereo not given),.,.,.,?,.
CCCCCCCCCCCCCCCC[n+]1ccc(CC(O)c2c(C)[nH]c3ccccc23)c2ccccc21 (stereo not given),/,/,/,.,.
Cc1c(OCC(=O)N2CCC(C(=O)O)CC2)ccc2c3c(c(=O)oc12)CCC3,.,/,.,14.1µM,.
C=CCN1C(=O)/C(=C\C=C2\N(C)c3ccccc3C2(C)C)SC1=S,?,.,.,.,.
CN(C)c1ccc(CCc2ccnc3ccccc23)cc1,/,/,/,.,.
Nc1cc(=O)[nH]c(=S)[nH]1,/,/,/,.,.
CCOc1ccccc1-c1nnc2n1N=C(c1ccc(OC)c(OC)c1)CS2,/,/,.,/,/
CN(Cc1ccco1)S(=O)(=O)c1nnc(NC(=O)c2cccc(Cl)c2)s1,.,.,/,25.1µM!,.
COC(=O)[C@H](C)NS(=O)(=O)C1CC1,/,/,/,.,.
Oc1ccc(/C=N/Nc2ccc(Cl)nn2)c(O)c1O,?,.,-38,.,.
Nc1nc[nH]c(=O)c1N,/,/,/,.,.
CC(C)(C)n1ncc2c(=O)n(Cc3ccc(C#N)c(F)c3)cnc21,/,/,/,.,.
O=c1c(C(c2ccc(O)cc2)c2c(O)nc3n(c2=O)CCCS3)c(O)nc2n1CCCS2,.,.,.,3.55µM,.
CC[C@@H]1[C@H]2CCCC(=O)N3CC[C@@H](C[C@@H]1OC(=O)Nc1ccc4c(c1)OCO4)[C@@H]23,/,/,/,.,.
Cc1ccc(S(=O)(=O)Oc2cccc(/C=N/Nc3ccc(C(=O)O)cc3)c2)cc1,.,.,-41.2,.,.
Cc1ccc(Nc2nc3ccccc3nc2Nc2c(C)n(C)n(-c3ccccc3)c2=O)cc1,.,/,.,?,.
SMILES,USP1-UAF1 inh,GALK inhibitor,Coupling enz,rTrxR1 inhibitor,TrxR1 substrate
CCCCCCCCCCCCCC[C@@H](O)[C@@H](O)[C@@H](N)CO,/,/,.,/,/
O=C(CCS(=O)(=O)c1ccc(Br)cc1)Nc1ccccn1,.,.,.,45µM,.
COc1ccc(-c2noc(CCC(=O)O)n2)cc1,.,/,.,.,.
Cc1cc(O)c(CN(C)C)c2c1C(=O)/C(=C/c1ccco1)O2,?,/,.,56.2µM,.
O=C(N/N=C/c1ccc(N2CCOCC2)o1)c1cccc(F)c1,.,.,.,11µM,.
CCc1cc(/C=C/c2ccnc3ccccc23)ccc1N(C)C,/,/,/,.,.[0.0914 µM]
O=C(c1ccco1)N1CCN(C(=O)c2cccs2)CC1,.,.,.,.,.
O=C1NC2c3c(Cl)sc(Cl)c3C(=O)C2O1 (stereo not given),.,/,/,6.3µM,.
COc1ccc([C@@H]2CC(=O)c3c(O)cc(O[C@@H]4O[C@H](CO)[C@@H](O)[C@H](O)[C@H]4O[C@@H]4O[C@@H](C)[C@H](O)[C@@H](O)[C@H]4O)cc3O2)cc1,/,/,.,/,/
c1cc(-c2cnn3cc(-c4ccc(OCCN5CCCCC5)cc4)cnc23)ccn1,/,/,.,/,/
O=C(NCc1ccco1)c1cc2c(s1)CSC2,.,.,.,7.94µM,.
O=C1NC2c3c(I)sc(I)c3C(=O)C2O1 (stereo not given),.,/,/,2.5µM,.
CCCn1c(C)cc(/C=C(\C#N)C(=O)OCC(=O)Nc2ccc(OC)c(Cl)c2)c1C,.,.,.,79.4µM,.
Cc1ccc(-c2nc3cnccn3c2Nc2ccc(C(C)C)cc2)o1,/,/,/,13µM,.
O=C(Nc1ccccc1N1CCCCC1)c1ccc(-c2cccc(Cl)c2)o1,.,.,.,.,.
C(=C1C=c2ccccc2=C1)c1ccc(N=Nc2ccc(C=C3C=c4ccccc4=C3)cc2)cc1,/,/,/,.,.
COc1ccc(C2CC(=O)N3CN(C4CCCCC4)CSC3=C2C#N)c(OC)c1 (stereo not given),2.24µM,/,/,.,.
COc1ccc(-c2ccc(CCC(=O)O)o2)cc1,.,.,.,18µM,.
CC1=[N+](C)c2c(ccc3cccnc23)C1(C)C,.,.,-58,.,.
CC(=O)c1ccc(Sc2nnnn2-c2ccccc2)c([N+](=O)[O-])c1,.,.,.,7.9µM,.
c1ccc(CNc2ncnc3c2ncn3Cc2ccccc2)cc1,/,/,/,.,.
Oc1ccc(NCc2ccccc2OCc2ccccc2)cc1,?,.,-48.4,?,.
O=C(COC(=O)CNC(=O)C1CCCCC1)NC1CCCC1,/,/,/,.,.
NS(=O)(=O)c1cccc2c1c([N+](=O)[O-])cc1[nH]c(=O)c(=O)[nH]c12,/,/,-34.6!,/,/
Cc1oc(-c2ccc(Cl)cc2)cc1C(=O)O,.,.,.,.,.
SMILES,USP1-UAF1 inh,GALK inhibitor,Coupling enz,rTrxR1 inhibitor,TrxR1 substrate
COc1ccc(NC(=O)c2ccc(NC(=O)c3ccco3)cc2)c(OC)c1,.,.,.,.,.
O=C(NC(=S)NNS(=O)(=O)c1ccccc1)c1ccc([N+](=O)[O-])cc1,.,.,.,14.1µM,.
CCOC(=O)C1CN(S(=O)(=O)c2ccc(C)cc2)c2ccccc2O1 (stereo not given),.,.,.,3.16µM,.
Cc1cccc2[nH]cc(/C=C3/C=Nc4ccccc43)c12,/,/,/,.,.
CN1/C(=C\C=C2/SC(=S)N(CC(=O)O)C2=O)C(C)(C)c2ccccc21,25.1µM,.,.,.,.
CCOc1ccccc1NS(=O)(=O)c1cccs1,.,.,-40.9,.,.
Cc1cc2nc(CSc3ccccc3)cc(=O)n2[nH]1,.,.,-31,.,.
CCOC(=O)/C=C/C(=O)OCC(=O)Nc1ccc(OC)c(Cl)c1,.,.,.,15.8µM,.
COc1cc(OC)c(-c2c3cc(O)c(=O)cc-3oc3cc(O)c(O)cc23)cc1OC,25µM,.,.,.,.
COc1ccccc1N=Cc1nc(-c2ccccc2)oc1OC(C)=O,.,.,.,.,.

# From PubChem BioAssay
